Screening results (PubChem)
NPSR antagonist: qHTS Assay for Antagonists of the Neuropeptide S Receptor: cAMP Signal Transduction | AID 1461, 2008 | actives 1% (n = 220,000) | Potency, µM (doses to about 38.3 µM), most hits filed as inhibitors | CHO-NPSR cells, cAMP TR-FRET, antagonist mode; also: nearly all actives have a fitted effect of over 50% in size
Target sequence (Q6W5P4 whole entry, looked up): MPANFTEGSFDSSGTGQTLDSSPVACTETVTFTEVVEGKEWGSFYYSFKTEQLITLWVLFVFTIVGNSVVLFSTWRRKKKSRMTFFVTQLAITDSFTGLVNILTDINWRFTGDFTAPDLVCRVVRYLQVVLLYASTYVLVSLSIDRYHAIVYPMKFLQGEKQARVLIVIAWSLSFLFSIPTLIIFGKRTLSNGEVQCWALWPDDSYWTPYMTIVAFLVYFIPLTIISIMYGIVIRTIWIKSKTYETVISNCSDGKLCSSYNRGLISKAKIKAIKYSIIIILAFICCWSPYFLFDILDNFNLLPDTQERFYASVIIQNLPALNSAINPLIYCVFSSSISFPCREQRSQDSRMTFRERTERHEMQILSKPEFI
Tau fibril FP: qHTS for Inhibitors of Tau Fibril Formation, Fluorescence Polarization | Microtubule-associated protein tau (Homo sapiens), P10636 | K18 P301L tau heparin fibrillization, Alexa594 FP, 6 h | Potency, µM (top dose mostly 57.7 µM), most hits filed as inhibitors | actives 0.39% (n = 280,000); also: nearly all actives have a fitted effect of over 55% in size
Target sequence (P10636 561-689 P618L limits assumed): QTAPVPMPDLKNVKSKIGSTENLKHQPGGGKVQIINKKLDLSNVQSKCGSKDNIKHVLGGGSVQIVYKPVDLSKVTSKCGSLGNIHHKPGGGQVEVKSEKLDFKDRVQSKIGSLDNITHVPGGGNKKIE
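Compound effects on tau fibrillization are measured by Alexa 594 fluorescence polarization (ex 555, em 632 nm). K18 P301L tau is used at 15 uM with 0.24 uM labeled tracer, and 20 uM heparin induces aggregation over 6 hr at 37 C.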
PNC assembly inh: High Content Assay for Compounds that inhibit the Assembly of the Perinucleolar Compartment; actives 3.1% (n = 140,000); PC3M PTB-GFP, PNC prevalence imaging, 16 h; stronger effect = lower value; activity change (PNC), negative = inhibition, % at 10 µM;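 active = readout at or below -70, meaning at least 70% loss of cells showing the perinucleolar compartment, a nuclear body marking cancer cells; inconclusive = readout between -30 and a set limit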
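Read-out is percentage of cells bearing a perinucleolar compartment, from automated 20x imaging of fixed, Hoechst-stained PC3M PTB-GFP cells. Cells were seeded 4 h, then exposed 16 h to compound (23 nl of library stock) in duplicate plates.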
Tau fluor cs: Counterscreen qHTS for Inhibitors of Tau Fibril Formation, Fluorescence Polarization; tau K18 P301L Alexa594 fluorescence, heparin fibrillization; Potency, µM (highest dose often 57.7 µM); actives 0.93% (n = 280,000); AID 1463, 2008; also: nearly all actives have a fitted effect of over 55% in size
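Human K18 P301L tau (15 uM unlabeled plus 0.24 uM Alexa 594-labeled, final) in 100 mM sodium acetate pH 7 was mixed with compound and 20 uM heparin and incubated 6 hr at 37 C.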
JMJD2E inh: qHTS Assay for Inhibitors of Human Jumonji Domain Containing 2E (JMJD2E); AID 2147, 2009; Potency, µM (highest dose often 57.1 µM), hits mostly inhibitors; Lysine-specific demethylase 4E (Homo sapiens), B2RXH2; JMJD2E catalytic domain, FDH-coupled NADH fluorescence (FDH is formaldehyde dehydrogenase); actives 1.6% (n = 230,000); active = well fitted inhibition curve with a large enough effect, not every such curve was filed as active; inconclusive = small, poorly fitted or top-dose-only effect, or another doubt; inactive = no such curve, though single readings can be large or run the other way; also: nearly all actives have a fitted effect of over 50% in size
Tau fibril ThT: qHTS for Inhibitors of Tau Fibril Formation, Thioflavin T Binding | Microtubule-associated protein tau (Homo sapiens), P10636 | recombinant tau K18 P301L (four-repeat tau fragment), heparin-induced fibrillization, ThT fluorescence | Potency, µM (top dose mostly 57.4 µM), hits mostly inhibitors | actives 2.1% (n = 270,000); also: nearly all actives have a fitted effect of over 55% in size
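Heparin-induced fibrillization of the P301L-mutant K18 repeat-domain fragment of human tau was followed by ThT binding in quantitative high-throughput format.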
Numbers stand for hits; n = inactive; u = inconclusive; x = no result given; ! = a repeat was not active; [ ] = another dose, or the depositor's remark. Shown are actives, neighbours in structure and some others; about 5.1% of the full set was active somewhere. Unless noted, calls follow the shape of the dose curve; as a rule, active = well fitted curve in the direction sought with a large enough effect; inconclusive = small, poorly fitted or top-dose-only effect, or another doubt; inactive = no such curve, though single readings can be large; an effect the other way counts as inactive or inconclusive.

SMILES	NPSR antagonist	Tau fibril FP	PNC assembly inh	Tau fluor cs	JMJD2E inh	Tau fibril ThT
O=C(CSC1=NS(=O)(=O)c2ccccc21)Nc1ccccc1	n	u	n	n	n	32µM
COc1ccc(-c2cc(C(=O)NNC3=NCCC3)c3c(C)nn(-c4ccccc4)c3n2)cc1	n	n	x	n	n	n
CN(C)CCCNC(=O)c1ccc(-c2nc(-c3ccc(Cl)cc3)cs2)cc1	10µM	u	n	u	u	n
CC(C)(C)OC(=O)NCc1ccc(NC(=O)c2nc[nH]c2C(=O)N[C@@H](Cc2ccccc2)C(=O)OC(C)(C)C)cc1	n	8.9µM	x	u	u	u
CCN(CC)[C@@H](C)CN1c2ccccc2Sc2ccccc21	x	x	x	x	7.94µM	x
CC(C)c1nc2ccc(C(=O)Nc3ccccc3F)cc2o1	x	n	x	n	x	n
COC(=O)c1ccccc1NC(=O)Cn1c(=O)n(Cc2ccccc2)c(=O)c2c(C)c(C)sc21	n	n	n	n	n	n
COCc1cc(C)nc2c1C(=O)NC(c1ccc(Br)cc1)N2Cc1ccccc1 (stereo not given)	x	n	x	n	x	n
N#C/C(=C\c1cn(CCOc2ccccc2F)c2ccccc12)C(=O)NCc1cccs1	n	n	u	n	n	n
CCc1ccc(NC(=O)c2cc3c([nH]c2=O)CC(C)(C)CC3=O)cc1	x	n	x	n	x	n
CCN(CC)CCNC(=O)C1CCN(C(=O)c2cnn(-c3ccccc3)c2-n2cccc2)CC1	x	n	x	n	x	n
Cc1[nH]c(=O)[nH]c(=O)c1/C=N/NC(=O)[C@H](CC(C)C)NC(=O)OC(C)(C)C	n	n	n	n	n	n
O=C(CCN1C(=O)/C(=C/c2ccccc2)SC1=S)NNC(=O)c1ccncc1	n	u	x	n	n	n
COc1ccccc1C1CCN(c2ccc([N+](=O)[O-])c(OC)c2)CC1	n	n	x	u	n	8.91µM
CC(=O)Nc1ccc2nc3c(=O)n(C)c(=O)n(C)c3nc2c1	n	u	x	n	u	18µM
COC(=O)[C@@]1(Cc2ccc(F)cc2)[C@H]2c3cc(C(=O)N4CCCC4)n(CCc4ccccn4)c3C[C@H]2CN1C(=O)c1ccccc1	n	n	-97	n	n	n
CC1(C)Cc2ccccc2/C(=C/C(=O)N2CCCCCC2)N1	7.9µM	n	u	n	n	u
Cc1cc(Br)ccc1-n1[nH]c(C)c(C=Nc2cccc3nsnc23)c1=O	n	u	x	u	n	14.1µM
CSc1nc2sc3c(c2c(=O)n1Cc1ccccc1)CCC(C(C)(C)C)C3 (stereo not given)	x	n	x	n	x	n
CSc1nsc(/C=C/Nc2ccc(Cl)cc2)c1C#N	n	n	n	u	n	16µM
O=C(O)C1CCCNC1 (stereo not given)	n	n	-83	n	n	n
COc1cc(C(CC(=O)NCc2ccccc2Cl)N2Cc3ccccc3C2=O)cc(OC)c1OC (stereo not given)	x	n	x	n	x	n
C/C(=N/NC(=O)c1cccs1)c1cccs1	n	n	x	n	n	n
Clc1ccc(OCc2nc(-c3ccc(Br)o3)no2)cc1	n	n	n	n	n	u
CCOC(=O)c1sc(/N=C/c2c(C)[nH]n(-c3ccccc3)c2=O)c(C#N)c1C	n	n	-112	n	n	n
SMILES	NPSR antagonist	Tau fibril FP	PNC assembly inh	Tau fluor cs	JMJD2E inh	Tau fibril ThT
O=C(O)c1cncc(Br)c1	n[7.67 µM]	n	x	n	n	n
O=C(COC(=O)c1ccccc1NS(=O)(=O)c1cc([N+](=O)[O-])ccc1Cl)c1ccccc1	n	n	x	n	n	n
O=C(C1CCCN1C(=O)c1cccs1)N1CCc2ccccc21 (stereo not given)	n	n	-98	n	n	n
Cn1c(SCc2ccccc2)nnc1-c1ccc2c(c1)OCO2	n	n	n	n	n	n
O=C(Nc1cccnc1)c1cnc2ccccc2n1	n	n	-87.7	n	n	n
COC(=O)N1CCN(c2ccc(C)c(C)c2)CC1	n	n	x	n	n	n
COc1ccc2c(c1)CC(NC(=O)Nc1ccc(Br)c(C)c1)CO2 (stereo not given)	x	n	x	n	x	n
COC(=O)C1=C(C)NC(=O)/C1=C\c1ccc2c(c1)OCO2	n	n	n	n	n	13µM
Cc1ccc(S(=O)(=O)N2CCOCC2)cc1C(=O)Nc1c(C)n(C)n(-c2ccccc2)c1=O	n	n	-100.0	n	n	n
Cc1oc(-c2cccc(Cl)c2)nc1CN1CCCC(C(=O)N2CCN(c3ccc(F)cc3)CC2)C1 (stereo not given)	x	n	x	n	x	n
COc1ccc(-c2nc(SCC(=O)Nc3ccc4c(c3)OCO4)c(-c3ccccc3)[nH]2)cc1	x	u	x	14µM[quencher]	x	n
C[C@@H]1C[C@@H]2OC(=O)[C@]3(C)[C@H]2[C@@H](OC3(C)O)[C@]2(C)C(=O)C=C[C@H]12 (stereo not given in full)	n	n	x	n	n	n
COc1ccc(C(=N/O)/C(=N/O)c2ccc(OC)cc2)cc1	n	n	n	n	n	n
COc1ccc(C2C(C(=O)Nc3cccnc3)=C(C)Nc3nc(SCc4ccccc4)nn32)cc1 (stereo not given)	x	u	x	n	x	n
CN(C)c1ccc(/C=N/Nc2ccc(-n3ccnc3)nn2)cc1	n	n	n	u	n	5.01µM
COc1cc(SC#N)ccc1N=Cc1c(C)[nH]n(-c2ccc(C)cc2C)c1=O	n	u	n	n	n	14µM
C=CCNC(=S)Nc1cccc2ccccc12	n	n	-96.5	n	n	n
O=C(N/N=C/c1ccc([N+](=O)[O-])o1)c1cc2c(ccc3ccccc32)o1	u	n	x	u	u	1.1µM
CC1(C)CC(=O)C2=C(C1)NC1=C(C(=O)c3ccccc31)C2c1cc([N+](=O)[O-])ccc1O (stereo not given)	n	n	x	16µM[quencher]	n	14µM
O=C(N/N=C/c1ccc(N2CCOCC2)o1)c1cccc([N+](=O)[O-])c1	n	u	n	n	n	8.9µM
CCn1c(C)nc2cc(C(=O)N/N=C/c3ccccc3)ccc21	n	n	x	n	n	n
COc1cccc(-n2c(-c3ccco3)nc3c(cnn3-c3ccccc3C)c2=O)c1	x	n	x	n	x	n
O=C(COc1ccccc1-c1nc(-c2ccccc2)no1)Nc1ccccc1[N+](=O)[O-]	x	n	x	n	x	n
COc1ccc(Br)cc1C1CC(=O)N2CN(Cc3ccccc3)CSC2=C1C#N (stereo not given)	n	u	n	n	n	28µM
O=[N+]([O-])c1ccc(N=NNc2ccccc2)cc1	n	n	x	14µM[quencher]	n	8.9µM
CC(=O)Oc1c(C)cc(Cl)cc1C(=O)Nc1ccc([N+](=O)[O-])cc1Cl	n	n	n	u	n	2.8µM
O=C1CCCN1c1ccc(S(=O)(=O)N2CCCCC2)cc1[N+](=O)[O-]	n	n	x	n	n	n
CCOc1ccc(CNCc2c(C(=O)O)n(Cc3ccccc3C)c3cc(OC)ccc23)cc1OC	x	n	x	n	x	n
CC1=C(C(=O)Nc2c(C)cc(C)cc2C)C2(CCN(C(C)C)CC2)OC1=O	x	n	x	n	x	n
